Data taken from PubChem BioAssay (NCI).
This is part of a sample that, as a whole, favours compounds with a hit. Of some 83,000 tested, about 20% had one in any assay.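 96-well plates, one dose, 48 hours. Percent growth reported; active if below 10.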 Activity calls are given as the source filed them.

Columns and labels:
Assay in all cases: NCI-60 one-dose screen, 48 h (100 = growth as untreated, 0 = no growth, -100 = all killed)
Conditions in all cases: 10 µM unless noted
[1] = tested on: NCI-H23 lung
[2] = tested on: NCI-H226 lung
[3] = tested on: NCI-H322M lung
[4] = tested on: HOP-62 NSCLC
[5] = tested on: NCI-H460 lung
[6] = tested on: HOP-92 NSCLC
[7] = tested on: NCI-H522 lung
[8] = tested on: A549/ATCC NSCLC
[9] = tested on: 786-0 renal
[10] = tested on: COLO 205 colon
[11] = tested on: DU-145 prostate
[12] = tested on: K-562 leukemia
[13] = tested on: MALME-3M melanoma
[14] = tested on: MDA-MB-231 breast
[15] = tested on: RXF 393 renal
[16] = tested on: SF-268 CNS
[17] = tested on: SF-295 CNS
[18] = tested on: SF-539 CNS
[19] = tested on: UACC-257 melanoma
[20] = tested on: M14 melanoma

Measured: growth

CC[C@]12C=CCN3CC[C@@]4(c5ccc(OC)cc5N(C)[C@H]4[C@@](O)(C(=O)OC)[C@@H]1OC(=O)CCCN1CCOCC1)[C@@H]32
inactive: [1] 106% | [2] 108% | [3] 106% | [4] 99.1% | [5] 111% | [6] 94.5% | [7] 100% | [8] 101% | [9] 96.9% | [10] 108% | [11] 106% | [12] 100% | [13] 110% | [14] 115% | [15] 114% | [16] 98.6% | [17] 104% | [18] 106% | [19] 104% | [20] 103%

COc1ccc(OC)c(-c2cn3nc(-c4c[nH]c5ccc(Br)cc45)sc3n2)c1
inactive: [1] 25% | [2] 89.9% | [3] 50.6% | [4] 60.9% | [6] 46.5% | [8] 14.5% | [9] 49.3% | [10] 29.8% | [11] 29.3% | [13] 52.2% | [15] 67.8% | [16] 18.3% | [17] 54.1% | [19] 84.9% | [20] 12.7%
active: [5] -32.4% | [7] 8.67% | [12] 5.98% | [14] 9.49% | [18] -12.8%

Clc1nn2c(Cn3cnc4c(NCc5ccccc5)ncnc43)nnc2c2ccccc12
active: [6] 5.22%
inactive: [1] 53.6% | [2] 42.5% | [3] 21% | [4] 37.9% | [5] 34% | [7] 43.7% | [8] 40% | [9] 40% | [10] 35.1% | [11] 36.7% | [12] 42.7% | [13] 27.8% | [14] 26.6% | [15] 39% | [16] 41.9% | [17] 63.2% | [18] 50.7% | [19] 39.1% | [20] 19.7%

CCOC(=O)C1=C(c2ccccc2)N=c2s/c(=C/c3ccc(Br)cc3)c(=O)n2C1c1ccc(O)cc1 (stereo not given)
inactive: [1] 95.4% | [2] 86.6% | [3] 91.9% | [4] 105% | [5] 94.1% | [6] 71.2% | [7] 87.9% | [8] 80.2% | [9] 77.4% | [10] 118% | [11] 95.5% | [12] 77.6% | [13] 94.3% | [14] 81.6% | [15] 102% | [16] 83.8% | [17] 95.6% | [18] 97.9% | [19] 86.9% | [20] 87.2%

CC[C@H](Nc1nc(N)nc(C)c1C#N)c1nc2cccc(NCCCCCC(=O)NO)c2c(=O)n1-c1ccccc1
active: [15] -6.92%
inactive: [1] 73.3% | [2] 75% | [3] 75.9% | [4] 66.2% | [5] 77% | [6] 27.2% | [7] 53.2% | [8] 79.3% | [9] 27.5% | [10] 86.2% | [11] 69.5% | [12] 77.1% | [13] 52.6% | [14] 61.8% | [16] 55.7% | [17] 22.9% | [18] 45.9% | [19] 54.4% | [20] 71.3%

COc1ccc2c(O)c(/C=C3\N=Nc4ccccc43)oc2c1C[C@H]1CCNC[C@H]1F
active: [10] 0.564%
inactive: [1] 46.8% | [2] 60.6% | [3] 73.4% | [4] 53.6% | [5] 29.8% | [6] 38.6% | [7] 46.7% | [8] 34.4% | [9] 57.8% | [11] 51.1% | [12] 37.4% | [13] 42.3% | [14] 47.8% | [15] 59.9% | [16] 77.2% | [17] 66.9% | [18] 57.4% | [19] 52.2% | [20] 28.7%

N#Cc1c(NC(=O)c2cccs2)[n+]([O-])c2ccc(Cl)cc2[n+]1[O-]
inactive: [1] 103% | [2] 92.1% | [3] 108% | [4] 95.7% | [5] 113% | [6] 94.8% | [7] 93.7% | [8] 122% | [9] 107% | [10] 113% | [11] 121% | [12] 106% | [13] 92% | [14] 82.7% | [15] 127% | [16] 106% | [17] 93.8% | [18] 108% | [19] 120% | [20] 80.2%

COc1cc2c3c(c1O)-c1ccccc1[C@@H]1OC(=O)N(CC2)[C@H]31
inactive: [1] 100% | [2] 96.7% | [3] 113% | [4] 104% | [5] 100% | [6] 80.8% | [7] 94% | [8] 97% | [9] 102% | [10] 107% | [11] 120% | [12] 112% | [13] 103% | [14] 93.1% | [15] 97.6% | [16] 104% | [17] 103% | [18] 108% | [19] 95.6% | [20] 103%
